From PubChem
Sm TGR inh: qHTS Assay for the Inhibitors of Schistosoma Mansoni Peroxiredoxins; AID 485364, 2010; 360,000 tested, 3% active; purified TGR, DTNB reduction, TNB absorbance 405 nm; Potency, µM (series often up to 114 µM), for inactives: at the highest dose activity change, negative = inhibition, usual class: inhibitors; Schistosoma mansoni thioredoxin glutathione reductase (TGR), Q962Y6; active means well fitted inhibition curve with a large enough effect; inconclusive means small, poorly fitted or top-dose-only effect; inactive means no such curve, though single readings can be large or run the other way; further: on the % scale 0 is the no-effect control and ±100 the full control effect; nearly all actives have a fitted effect of over 60% in size
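TGR 20 nM + NADPH 100 uM (dispensed conc.), cpd preinc 15 min RT; start with NADPH (500 uM addition) then DTNB (15 mM addition). Kinetic TNB absorbance, 405 nm filter. Four-parameter Hill fit across titration.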
SARS PLpro yeast: qHTS of Yeast-based Assay for SARS-CoV PLP; S. cerevisiae expressing SARS-CoV PLpro, growth rescue; Potency, µM (doses to about 32.9 µM), for inactives: at the top dose activity, positive = growth rescue, most hits filed as activators; 330,000 tested, 0.19% active; AID 485353, 2010; calls by dose curve; further: 0% is about no effect; nearly all actives have a fitted effect of over 55% in size
* = called active by the depositor; ? = inconclusive; / = not tested or not shown. In the library only some 3% were active in any assay of this set; here they are far more common. Potency means the concentration at half of the fitted maximal effect.

SMILES	Sm TGR inh	SARS PLpro yeast
Cc1nnc(NC(=O)CSc2nnc(-c3ccco3)n2C(C)C)s1	2.2%	9.1%
COc1ccccc1CNC(=O)CCCc1nnc2n(CC(C)C)c(=O)c3sccc3n12	5.5%	/
COc1ccccc1C(=O)NNC(=S)NC(=O)c1sc2ccccc2c1Cl	-11.0%	11.2%
O=[N+]([O-])c1cc(/C=N\Nc2nccs2)ccc1O	28.2µM*	-0.1%
CCN1C(=O)[C@H]2[C@@H](c3ccc(-c4ccc(F)cc4)c(OC)c3)N3CCC[C@@]3(C(=O)OC)[C@H]2C1=O	?	-0.9%
CCCCNc1sc(S(=O)(=O)CCC)nc1S(=O)(=O)c1ccc(C)cc1	-1.2%	/
CCOc1ccc2[nH]c(=O)c(CN(CCO)Cc3nnnn3CCc3ccccc3)cc2c1	-10.8%	0.3%
CC(C)(C)c1ccc(C(=O)CC(Sc2ccc(Cl)cc2)C(=O)O)cc1 (centres undefined)	11.2µM*	-3.7%
Cc1ccc(S(=O)(=O)Nc2cccc(-c3ccc(N4CCC(C)CC4)nn3)c2)s1	2.6%	/
O=C(CC(c1cccs1)N1Cc2ccccc2C1=O)Nc1ccc(Cl)cc1 (centres undefined)	0.7%	/
CCc1ccc(-n2c(CCC(=O)O)ccc2-c2cccs2)cc1	3.55µM*	/
COc1cccc(-n2c(SCC(=O)Nc3nnc(C)s3)nc3c([nH]c4ccccc43)c2=O)c1	6.2%	/
CCc1nn(CC(=O)NC2CC2)c(=O)c2cc3c(OC)cccc3n12	1.0%	/
CCC(=O)N1CCc2cc(Br)cc(S(=O)(=O)CCC(=O)NCCc3ccccc3Cl)c21	-32.4%	/
O=C(CSc1nc2c(oc3ccccc32)c(=O)n1-c1ccccc1)Nc1ccc(F)c(Cl)c1	10.9%	/
Cc1ccc(C(=O)Oc2oc(-c3ccco3)nc2C=Nc2ccc(Cl)cc2)cc1	2.24µM*	-28.0%
COc1ccc(NC(=O)CN(C)C(=O)c2cccc(S(=O)(=O)N3CCN(Cc4ccccc4)CC3)c2)cc1	-11.2%	2.8%
CCNC(=O)O/N=C1\CCCCC1c1ccc([N+](=O)[O-])cc1[N+](=O)[O-] (centres undefined)	12.6µM*	-2.3%
COc1ccc(C2=CC3=C(Br)C(=O)C(C)(O)C(=O)C3=CO2)cc1 (centres undefined)	8.91µM*	-5.2%
Cc1cc(C(c2nnnn2Cc2ccccc2)N2CCOCC2)c(C)n1-c1ccc2c(c1)OCO2 (centres undefined)	10µM*	0.4%
CC(C)(C)c1ccc(C(=O)Nc2ccc(Cl)cc2)cc1	-5.1%	-6.7%
COc1cccc(N=Cc2nc(-c3ccccc3)oc2OC(C)=O)c1	10µM*	-1.9%
COc1ccc(-c2c(C#Cc3ccsc3)c3cc(-c4ccc5[nH]ccc5c4)ccc3n2C)cc1	-19.2%	2.6%
COc1ccc(NC(=S)NC(=O)c2csnn2)cc1	0.0%	0.2%
CC(=O)N1N=C(c2cccs2)CC1c1ccco1 (centres undefined)	?	-1.3%
SMILES	Sm TGR inh	SARS PLpro yeast
Cc1nc2ccc(S(=O)(=O)CCC(=O)Nc3ccc(Cl)cc3)cc2s1	-22.6%	/
O=C(CSc1ncccc1C(=O)Oc1ccccc1Cl)Nc1ccc(C(F)(F)F)cc1Cl	0.5%	/
COC(=O)c1ccc(N2C(=O)CC(N3CCN(C(=O)c4ccco4)CC3)C2=O)cc1 (centres undefined)	?	-24.2%
CCOCC(=O)Nc1ccc(S(=O)(=O)Nc2nccs2)cc1	0.2%	-3.3%
O=C1c2cc(S(=O)(=O)NCCO)ccc2-c2ccc(S(=O)(=O)NCCO)cc21	6.7%	0.9%
CCn1c2ccccc2c2c3ncc4cccn4c3ccc21	28.2µM*	-0.3%
COc1ccc(C2CC(=O)N(C)c3ccccc3S2)cc1 (centres undefined)	-6.4%	-5.5%
Cc1c(C(c2ccc(O)cc2)c2c(C)n(C)n(-c3ccccc3)c2=O)c(=O)n(-c2ccccc2)n1C	-11.1%	0.8%
CCOC(=O)c1cc(=O)n2nc(-c3ccccc3F)nc2s1	10µM*	-12.9%
COc1ccccc1CNC(=O)COCc1cc(-c2ccc3c(c2)OCO3)on1	5.3%	/
Cc1ccc(OCCCSc2nc(-c3ccc(C(C)(C)C)cc3)nc3cc(=O)[nH]n23)cc1C	-12.0%	/
CCOC(=O)c1ccc(-n2c(CCC(=O)O)ccc2-c2cccs2)cc1	5.62µM*	-1.9%
CCOC(=O)c1c(NC(=O)c2nc(SC)ncc2Cl)sc(C)c1C	0.2%	/
COc1ccc(CNC(=O)c2cnc3ccc(C)cn3c2=O)cc1	1.3%	/
Cc1ccc(NC(=O)c2cc3c(=O)n(Cc4cccnc4)ccc3nc2C)cc1F	-2.1%	/
O=S(NCc1ccccc1)C12CC3CC(CC(C3)C1)C2 (centres undefined)	2.7%	0.5%
CCOC(=O)c1c(C)n(C)c2ccc(O)c(CN3CCC(C)CC3)c12	-25.8%	-2.9%
CCN1C(=O)[C@H]2[C@@H](c3ccc(-c4ccccc4)cc3)N[C@@](C)(C(=O)OC)[C@H]2C1=O	39.8µM*	2.4%
Cc1ccccc1C(=O)NC1(C(F)(F)F)N=C(c2ccccc2)N(Cc2ccccc2)C1=O (centres undefined)	-7.4%	/
Cc1ccc(-n2nc(CO)c(C(=O)NC(C)c3ccccc3)n2)cc1C (centres undefined)	0.4%	/
CC(C)CN(CCCNC(=O)c1cc(-c2cccs2)nc2ccccc12)CC(C)C	1.3%	/
C[C@@H]1NCCc2cc(O)c(O)cc21	44.7µM*	/
CCOc1cc(CNCCSc2nnnn2-c2ccccc2)cc(Cl)c1OC	-0.3%	/
NS(=O)(=O)c1ccc2c(c1)C(=NO)c1cc(S(N)(=O)=O)ccc1-2	2.9%	7.2%
Cc1cccc(N2CCN(C(=O)CCn3c(=O)c4cccn4c4cccnc43)CC2)c1C	-3.2%	/
SMILES	Sm TGR inh	SARS PLpro yeast
COc1cccc(CNc2cc(C)ccn2)c1O	22.4µM*	3.2%
COc1cc(OC)cc(-c2c(C#Cc3ccsc3)c3cc(-c4ccc(OC)c(OC)c4)ccc3n2C)c1	/	-2.7%
O=C(c1ccc(Br)o1)N1N=C(c2ccc(Cl)cc2)CC1c1ccco1 (centres undefined)	44.7µM*	-3.6%
COc1ccc(S(=O)(=O)N2CCC(Oc3ccc(-n4cnnn4)cc3)CC2)cc1OC	-0.3%	/
COc1cc(OC)cc(-c2c(C#Cc3ccsc3)c3cc(-c4ccc(OC)nc4)ccc3n2C)c1	28.2µM*	1.5%
COc1ccccc1N1C(=O)C2ON(c3ccccc3)C(c3ccc(N(C)C)cc3)C2C1=O (centres undefined)	5.01µM*	-63.1%
O=S(=O)(Cc1ccco1)Cc1nc(-c2ccc(Cl)cc2)cs1	-32.4%	0.0%
Cc1nc(N2CCOCC2)c2c(C(=O)N3CCN(c4cccc(C)c4C)CC3)c(C)oc2n1	24.6%	/
O=C1CC(N2CCSCC2)C(=O)N1c1cccc(Cl)c1 (centres undefined)	28.2µM*	-16.7%
CC(C)(C)C(=O)/C(=C/c1ccc(Cl)cc1)n1cncn1	?	-4.3%
O=C(Nc1ccc(Cl)c(-c2nc3ccccc3o2)c1)c1ccc(-c2cccc([N+](=O)[O-])c2)o1	-10.7%	/
COC(=O)c1ccccc1S(=O)(=O)N(Cc1ccco1)Cc1cc2cc(OC)ccc2[nH]c1=O	7.08µM*	-1.5%
Cc1cc(C(=O)CS(=O)(=O)c2ccc(F)cc2)cc(C)c1O	14.1µM*	1.4%
